{"source": "PubChem BioAssay AID1508600", "about": "(Functional Genomics Laboratory (NCATS/FGL), 2020)", "note": "The campaign covered roughly 53,000 sequences. About 3,700 (7%) were called active. This is one part of a sample in which actives are shown more often than they occur. Unmarked numbers belong to inactive results.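 How the source made its calls: active means gene knockdowns whose robust z-score for IL-1 alpha signal is at least 2 or at most -2, so actives lie on both sides; inactive means the rest.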"}
{"experiment": "Components of the Cytosolic LPS Sensing Pathway: Gene Identification via Genome-wide siRNA Screen;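 further: robust z of the log signal after scaling to non-targeting control siRNA wells of the plate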", "details": "RAW264.7 macrophages, IL-1a HTRF, actives lie on both sides, screened at 100 nM (by protocol), cells primed 5 h with Pam3CSK4 first", "in_short": "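IL-1a HTRF of supernatants after 24 hour LipidA transfection of Pam3CSK4-primed (5 hours) RAW264.7 cells, 48h post-siRNA transfection (100 nM). Scores: percent of plate negative-control median, then log-based robust z-score.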"}
{"sequence": "GCCAGUUAUGAGCAACACCTT against Slc46a1", "z-score": "-2.14 (active)"}
{"sequence": "GGUACCUCUGUAUUCAGCCTT against Olfr121", "z-score": 0.78}
{"sequence": "GGCCUACAUCAUUCACUCCTT against Olfr64", "z-score": -0.384}
{"sequence": "GCAUGAUUACCCAUUUCAATT against Tax1bp1", "z-score": 0.334}
{"sequence": "GCUAGAGCUCACCAAAUAATT against Fam83a", "z-score": 0.759}
{"sequence": "CGUAGAAGAGUACAUGAUUTT against Pdcd10", "z-score": -0.526}
{"sequence": "GCACUACCAAGGCGAUAACTT against Tspan18", "z-score": -0.624}
{"sequence": "GGACAUCCAGACCAAUGUCTT against Psmd8", "z-score": 1.1}
{"sequence": "GGUAUCAGUAGCUGAUGUGTT against Pde8a", "z-score": 1.36}
{"sequence": "GCCCAAGCUUUUAUCAAGATT against Frmd4b", "z-score": 1.48}
{"sequence": "GGACAAGAAGCCACUGACATT against Arrb1", "z-score": "2.2 (active)"}
{"sequence": "GGACAAGUAUGAAUGUCUATT against Ptk2b", "z-score": 1.25}
{"sequence": "GGGUAGAAUGACUUUGGCCTT against Cldn2", "z-score": 1.19}
{"sequence": "GCGAAAGCAGGAUACUCCUTT against Mtmr11", "z-score": 1.01}
{"sequence": "CCUCUUAUUCAGAAUGUCCTT against Bnc2", "z-score": 0.451}
{"sequence": "GGAGCUUUUGGACCACUUGTT against Tmod1", "z-score": -0.892}
{"sequence": "GGCUGUGCUCCUUGUUAGUTT against Olfr1143", "z-score": -0.083}
{"sequence": "CCUCACUGGUACAAUCCCATT against Tsg101", "z-score": -0.906}
{"sequence": "GCUAAAUUACACAUUGACCTT against Vcam1", "z-score": 0.226}
{"sequence": "AGUGAAACUAAACUGGAGUTT against 2610318N02Rik", "z-score": 1.41}
{"sequence": "GGCAAAACAAAGAAUGAAATT against Prss40", "z-score": -0.38}
{"sequence": "GUACCUCAGAGCUCUGCAUTT against Helt", "z-score": -0.292}
{"sequence": "GGAGUCUGUGAACAAUCUCTT against Mx2", "z-score": 0.0232}
{"sequence": "GGAAGCAGUUCAUGUUAAGTT against Dtx4", "z-score": 1.12}
{"sequence": "GGGUUCAAGAGAUGGGAAUTT against Efna5", "z-score": 0.453}
{"sequence": "CCCUCCAUGGAAAUGACAUTT against Slit3", "z-score": "2.4 (active)"}
{"sequence": "GGACCGUCAGUGUCAUGGATT against Zfp397", "z-score": "-2.55 (active)"}
{"sequence": "GGUUAAGAGCGUACGUUUUTT against Tmem204", "z-score": 1.46}
{"sequence": "CCAAUAGUUGUGGACAUGATT against Crisp1", "z-score": 1.82}
{"sequence": "GGUUCCACUAAUCUUUUUATT against Mark3", "z-score": 0.696}
{"sequence": "GGGAAAAGAUUCAGCUAGATT against Ntn4", "z-score": -1.16}
{"sequence": "GGAACCUACUUGUUACCUUTT against Nlrp5", "z-score": 0.731}
{"sequence": "GCCAACGAGAGUAAACACGTT against 5930403N24Rik", "z-score": -0.0706}
{"sequence": "GGUGUUUGUGACUCUGGGUTT against Mc4r", "z-score": "2.77 (active)"}
{"sequence": "CCCUGAGAUAGGCAAUGUGTT against Tceanc2", "z-score": -1.57}
{"sequence": "GCCAGUUUAAGUCUCUCCATT against Tmem168", "z-score": "-2.37 (active)"}
{"sequence": "GGUUCUUAACCUCAGCAGUTT against Omg", "z-score": -0.541}
{"sequence": "GGCCAUUCACGUUUUACUCTT against Ric8b", "z-score": -1.02}
{"sequence": "CGAAGAGAUCAGUAAUAUGTT against Kif21a", "z-score": 0.31}
{"sequence": "CCUCUCCAGUGUCGACAUUTT against Olfr51", "z-score": 0.347}
{"sequence": "GCAGUAUGAGGUAAAUUAUTT against Amer3", "z-score": 1.05}
{"sequence": "GCCUUUAUAGGAUUUCAAATT against Ppp2r5e", "z-score": 0.678}
{"sequence": "GGUUGGCUUCAAAAAUAUGTT against Psmb1", "z-score": -1.04}
{"sequence": "GGCCAAACUGGAUUACUUATT against Tmprss11c", "z-score": 1.26}
{"sequence": "GGCUGUCUUCUGAUCAAUUTT against Adamts3", "z-score": "2.42 (active)"}
{"sequence": "GGACUAUAGAUCCUAAGUCTT against Kcnab2", "z-score": -0.246}
{"sequence": "GGUAUAAUUGGAAUUGUGATT against Morc1", "z-score": -0.658}
{"sequence": "GCAGAGAGAUACAUUAAAGTT against Adam10", "z-score": 1.16}
{"sequence": "GGACACUGUACUCAAACCUTT against Cntnap5b", "z-score": "-2.86 (active)"}
{"sequence": "GGUUUUGGAAAAAGUGGAUTT against Chp1", "z-score": -0.867}
{"sequence": "GCAUCACGGAUUCGAAUUGTT against Dgkz", "z-score": -1.25}
{"sequence": "GGGUUUUAGAAUGAAAUACTT against Emc6", "z-score": "2.35 (active)"}
{"sequence": "GGUGAUUGUCAAGAUUAUGTT against Olfr651", "z-score": "-2.1 (active)"}
{"sequence": "GGAUCUCACAGUGAAGAAGTT against Krba1", "z-score": 0.392}
{"sequence": "CGAGCUUAUGCUGAAACCATT against 3830417A13Rik", "z-score": "-2.45 (active)"}
{"sequence": "GGGAGUGAGUUCUGGAGUGTT against Capn2", "z-score": 0.815}
{"sequence": "CGAGCCCAUGUCAGAUCAGTT against Minar1", "z-score": "-2.33 (active)"}
{"sequence": "GGGAUGGAGAAUCAAGAUATT against Tmem117", "z-score": -1.9}
{"sequence": "GCCACUUACACUUACUUGATT against Olfr1331", "z-score": -0.15}
{"sequence": "GGAUAGGGAUUGGAGAUAUTT against Stn1", "z-score": 0.203}
{"sequence": "GCUCUGCUGUGUUAUAUGGTT against C330011M18Rik", "z-score": 0.144}
{"sequence": "GGCCUAUCAAAAUUCAGUUTT against Rbm7", "z-score": 1.17}
{"sequence": "GGGAUGCGGAGGUUUAAGATT against Dhx37", "z-score": 0.815}
{"sequence": "CCAAGAUUCGGUUUUGCUUTT against Trerf1", "z-score": -0.33}
{"sequence": "GCCCUACUAAGUCAAUUAATT against 1700055D18Rik", "z-score": 0.248}
{"sequence": "GCCAUCCUUCCAUUUAAGATT against Wdyhv1", "z-score": -0.478}
{"sequence": "CGAGAUAGAGUCUGGAAUUTT against 1700092C17Rik", "z-score": "3.91 (active)"}
{"sequence": "GGAGUUCAGGAAAAUUCUUTT against Fsd1l", "z-score": 0.0551}
{"sequence": "GGUAAAAUCACGCAGUAAATT against Ppp1r3a", "z-score": -0.56}
{"sequence": "GGAAGCAUUGAAGAUAAGATT against Topbp1", "z-score": -0.273}
{"sequence": "GCUGGAUGGCCGUUUCAAATT against Fancd2os", "z-score": -0.00925}
{"sequence": "GCUAACAUUGUAAAUGCACTT against Dmrta1", "z-score": 0.467}
{"sequence": "GGAUACAAAUGAAAGCUUATT against Zfp354b", "z-score": -0.307}
{"sequence": "GGGAAAGCACUCCAACACATT against Frem1", "z-score": "-2.12 (active)"}
{"sequence": "GAGAACCAGGCUAUGUCUGTT against Defa-rs10", "z-score": 0.623}
{"sequence": "CCCAAAGAAUUAUGAGUGUTT against Gpr149", "z-score": -0.678}
{"sequence": "GGUAUUCAGUAUUUUGACUTT against Olfr196", "z-score": 1.56}
{"sequence": "GGAUGAAGCCUUCAUCAGGTT against Adcy6", "z-score": 0.0162}
{"sequence": "GCGUAACGCAGCAGCUAAGTT against Tarbp2", "z-score": "-3.01 (active)"}
{"sequence": "GGUCAAAGAACAAAAAGAATT against Muc13", "z-score": -0.176}
{"sequence": "GGUGCUGUUGAAUUGUGGGTT against Wdr77", "z-score": -0.366}
{"sequence": "GCUUACUAAUGCGGAUUACTT against 5330438D12Rik", "z-score": "-2.41 (active)"}
{"sequence": "GGACUUCAACAACUGCUCUTT against Polr1a", "z-score": "2.28 (active)"}
{"sequence": "GGAGCUGUCAUUUAAGAAATT against Sorbs2", "z-score": "2.42 (active)"}
{"sequence": "GGCAGAUUCAGACCUUCGATT against Sult1c2", "z-score": -0.753}
{"sequence": "GCAGUGUCUAGGACAGUCATT against Pdcd5", "z-score": 0.0243}
{"sequence": "CGCAAGUAUUUCCACCAUATT against Clk4", "z-score": -0.41}
{"sequence": "GCCUAUCAAUGUGUAUCUUTT against Tcf21", "z-score": -0.497}
{"sequence": "GGUAGUAGUAAGCCAUAAATT against Exoc8", "z-score": 0.736}
{"sequence": "GGAAGAGUGUCUAAAUGUATT against Cbwd1", "z-score": 0.849}
{"sequence": "GGAAAACUUGAGGCGGAUCTT against Enkd1", "z-score": "2.63 (active)"}
{"sequence": "GGCCUUUGGGACAUGUGUGTT against Olfr552", "z-score": "-2.05 (active)"}
{"sequence": "GACUGAACAGAUCUACUCUTT against Klra7", "z-score": -0.413}
{"sequence": "CCACGACACGCAAGAUGAGTT against Fzd8", "z-score": -0.756}
{"sequence": "CGCUGAAAGUGAACGUAGGTT against Kcnv2", "z-score": -1.14}
{"sequence": "GCCAGAACCUGACUUAUAUTT against Mia2", "z-score": -0.0793}
{"sequence": "GGUGUUGGAUUCCAAUCCCTT against Uba5", "z-score": -0.462}
{"sequence": "GGUUCAACAUGAAAAUGAUTT against Lingo2", "z-score": -0.251}
{"sequence": "GGCAUUUAAAUCUGUGUGUTT against Slc39a6", "z-score": -0.471}
{"sequence": "CGACCAAAAUCAAAACAGCTT against Defb12", "z-score": -0.093}
{"sequence": "GCUGGGCUUCAACGAUUACTT against Efna4", "z-score": 1.3}
{"sequence": "GGCGAGCAUCGCUAUUGACTT against Zcrb1", "z-score": 0.734}
{"sequence": "GGUUGUUCAUGAGCCGAACTT against Rpl18", "z-score": -0.0641}
{"sequence": "GGACAACCAAAAUGCAUUUTT against Zic3", "z-score": 0.517}
{"sequence": "CCCACUAAGGAACAAAUUGTT against Tex24", "z-score": 0.297}
{"sequence": "CCCAGCAUGGAUCAAGCACTT against Krt73", "z-score": 0.864}
{"sequence": "GCACCUUUGAGUGCAACAUTT against Rnf185", "z-score": "-2.37 (active)"}
